Results as given in PubChem BioAssay (EPA / NIEHS).
Values joined by “and” are separate entries in the source; they are usually repeats but may differ in a detail not shown here. Identical values can stand only once. Records with an inconclusive call do not appear. More than one record can exist for a structure, and the calls need not agree. Active and inactive are the calls of the source. The calls were made as follows, unless noted: active = hit-call score of the fitted dose curve at least 0.9, where 1 is the maximum; inactive = score below 0.9.

How the values were obtained:
[1] = molecular target: Retinoic acid receptor RXR-alpha (Homo sapiens) (UniProt P19793); experiment: ATG_RXRa_TRANS: Attagene TRANS-FACTORIAL HepG2 Assay for human Retinoid X Receptor alpha (RXRa) (AID 2283012; active = hit-call score of the fitted dose curve at least 0.9, where 1 is the maximum)
Procedure, shortened: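 Read-out: fluorescent reporter-transcript fragments quantified by capillary electrophoresis after RT-PCR. Transiently transfected HepG2 cells carrying GAL4-UAS reporters and NR-GAL4 chimeras were exposed to chemical for 24 h; activity scored as increase over DMSO.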

[2] = molecular target: human Retinoid X Receptor beta (RXRb), RXRB (gene 6257) (UniProt P28702); experiment: ATG_RXRb_TRANS: Attagene TRANS-FACTORIAL HepG2 Assay for human Retinoid X Receptor beta (RXRb) (AID 2283013; active = hit-call score of the fitted dose curve at least 0.9, where 1 is the maximum)
Procedure, shortened: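 Read-out: reporter mRNA induction via RT-PCR plus capillary electrophoresis fluorescence, analysed as signal increase relative to DMSO. Cells were human HepG2, transiently transfected with GAL4-UAS reporter constructs and chimeric receptor-Gal4 fusions, dosed for 24 h.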

[3] = read-out: E-selectin (Homo sapiens) (UniProt P16581); experiment: BSK_3C_Eselectin: BioMAP Diversity Plus: 3C Assay for Eselectin Biomarker Activity (AID 2283015); conditions: primary human endothelial cells (HUVEC); actives raise or lower the signal
Procedure, shortened: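 E-selectin ELISA readout, fitted bidirectionally relative to DMSO, taken 24 h post-dosing in HUVEC cultures of the 3C system. Overt cytotoxicity tracked with sulforhodamine B staining of parallel wells.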

[4] = read-out: Interleukin-1 alpha (IL1a), IL1A (gene 3552); experiment: BSK_BE3C_IL1a: BioMAP Diversity Plus: BE3C Assay for Interleukin-1 alpha (IL1a) Biomarker Activity (AID 2283016); conditions: primary human bronchial epithelial cells; actives raise or lower the signal
Procedure, shortened: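 ELISA read-out of IL-1a from human lung bronchial epithelial primary cells, 24 h post-dose. Gain or loss of signal fitted relative to DMSO negative control.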

[5] = read-out: Monocyte Chemoattractant Protein-1 (MCP1), CCL2 (gene 6347); experiment: BSK_3C_MCP1: BioMAP Diversity Plus: 3C Assay for Monocyte Chemoattractant Protein-1 (MCP1) Biomarker Activity (AID 2283017); conditions: primary human endothelial cells (HUVEC); actives raise or lower the signal
Procedure, shortened: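 MCP-1 was measured by ELISA 24 h after dosing in primary HUVEC 3C cultures and fitted in both directions relative to DMSO; cytotoxicity was checked by SRB total-protein staining in parallel wells.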

[6] = read-out: Monocyte Chemoattractant Protein-1 (MCP1), CCL2 (gene 6347); experiment: BSK_4H_MCP1: BioMAP Diversity Plus: 4H Assay for Monocyte Chemoattractant Protein-1 (MCP1) Biomarker Activity (AID 2283018); conditions: primary human endothelial cells (HUVEC); actives raise or lower the signal
Procedure, shortened: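 HUVEC primary cells, 24 h post-dose, MCP-1 by ELISA. Gain or loss of signal fitted bidirectionally vs DMSO baseline. Cytotoxicity: SRB stain (0.1% after 10% TCA fixation), read 560 nm, parallel cultures.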

[7] = read-out: Human Leukocyte Antigen - DR isotype (HLADR), HLA-DRA (gene 3122); experiment: BSK_3C_HLADR: BioMAP Diversity Plus: 3C Assay for Human Leukocyte Antigen - DR isotype (HLADR) Biomarker Activity (AID 2283019); conditions: primary human endothelial cells (HUVEC); actives raise or lower the signal
Procedure, shortened: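 Bidirectional fitting against DMSO was applied to the HLA-DR ELISA signal from human umbilical vein endothelial cells, 24 h post-dose. Cytotoxicity came from parallel SRB total-protein staining; 3C proliferation was counted by SRB at 48 h.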

[8] = read-out: Interleukin-8 (IL8), CXCL8 (gene 3576); experiment: BSK_3C_IL8: BioMAP Diversity Plus: 3C Assay for Interleukin-8 (IL8) Biomarker Activity (AID 2283020); conditions: primary human endothelial cells (HUVEC); actives raise or lower the signal
Procedure, shortened: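 HUVEC, 3C stimulation; 24 h compound exposure; IL-8 read by ELISA; gain or loss of signal fitted relative to DMSO control.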

[9] = read-out: Monokine induced gamma interferon (MIG), CXCL9 (gene 4283); experiment: BSK_3C_MIG: BioMAP Diversity Plus: 3C Assay for Monokine induced gamma interferon (MIG) Biomarker Activity (AID 2283021); conditions: primary human endothelial cells (HUVEC); actives raise or lower the signal
Procedure, shortened: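 HUVEC, 3C system; 24 h chemical exposure; MIG by ELISA; bidirectional fit vs DMSO baseline.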

[10] = molecular target: human Vitamin D Receptor (VDR), VDR (gene 7421) (UniProt P11473); experiment: ATG_VDR_TRANS: Attagene TRANS-FACTORIAL HepG2 Assay for human Vitamin D Receptor (VDR) (AID 2283022; active = hit-call score of the fitted dose curve at least 0.9, where 1 is the maximum)
Procedure, shortened: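 Transactivation by an exogenous VDR-Gal4 chimera in transiently transfected HepG2 cells was measured as reporter transcript level 24 hours after chemical treatment. RT-PCR products were analysed by capillary electrophoresis and fitted in the positive direction relative to DMSO.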

[11] = BSK_3C_SRB: Viability Assessment in the BioMAP Diversity Plus: 3C Assay (AID 2283023); conditions: primary human endothelial cells (HUVEC);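 also: fitted both ways against DMSO so a hit may be signal rise or drop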
Procedure, shortened: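 Cytotoxicity readout in parallel HUVEC 3C cultures: after 24 h compound exposure, cells fixed with 10% TCA, stained with 0.1% SRB and read at 560 nm. Gain or loss relative to DMSO fitted.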

[12] = read-out: Matrix Metallopeptidase 1 (MMP1), MMP1 (gene 4312); experiment: BSK_BE3C_MMP1: BioMAP Diversity Plus: BE3C Assay for Matrix Metallopeptidase 1 (MMP1) Biomarker Activity (AID 2283024); conditions: primary human bronchial epithelial cells; actives raise or lower the signal
Procedure, shortened: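 ELISA read-out of MMP1 in human lung bronchial epithelial primary cultures, 24 h post-dose; bidirectional curve fit vs DMSO baseline, gain or loss of signal scored.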

[13] = BSK_3C_Vis: BioMAP Diversity Plus: 3C Assay for Morphology Visualization (AID 2283025); conditions: primary human endothelial cells (HUVEC);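 also: fitted both ways so gain or loss versus DMSO counts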;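 as to AC50: light microscopy image of cell morphology used as background control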
Procedure, shortened: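 HUVEC, 3C system; light microscopy of morphology at 24 h post-dose. Bidirectional fit vs DMSO baseline. Secondary readout, background-control function.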

[14] = read-out: Pselectin, SELP (gene 6403); experiment: BSK_4H_Pselectin: BioMAP Diversity Plus: 4H Assay for Pselectin Biomarker Activity (AID 2283026); conditions: primary human endothelial cells (HUVEC); actives raise or lower the signal
Procedure, shortened: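 HUVEC, 24 h chemical exposure; P-selectin read by ELISA. Bidirectional curve fit vs DMSO baseline; gain or loss of signal scored.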

[15] = BSK_4H_SRB: Viability Assessment in the BioMAP Diversity Plus: 4H Assay (AID 2283027); conditions: primary human endothelial cells (HUVEC);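 also: cells exposed to compound for 24 h before staining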;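 as to AC50: curves fitted both ways versus DMSO so AC50 may be loss or gain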
Procedure, shortened: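 Cytotoxicity readout: sulforhodamine B (0.1%) staining of total protein after 10% TCA fixation, measured at 560 nm in human umbilical vein endothelium at 24 h. DMSO set the baseline; fitting was bidirectional.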

[16] = BSK_BE3C_SRB: Viability Assessment in the BioMAP Diversity Plus: BE3C Assay (AID 2283028); conditions: primary human bronchial epithelial cells;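 as to AC50: fitted both ways so AC50 may mark signal gain or loss versus DMSO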
Procedure, shortened: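 Cytotoxicity read-out: SRB (0.1%) staining of TCA-fixed (10%) human lung bronchial epithelial cells, absorbance 560 nm, 24 h post-dosing. Curves fitted both directions relative to DMSO.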

[17] = read-out: Thrombomodulin, THBD (gene 7056); experiment: BSK_3C_Thrombomodulin: BioMAP Diversity Plus: 3C Assay for Thrombomodulin Biomarker Activity (AID 2283029); conditions: primary human endothelial cells (HUVEC); actives raise or lower the signal
Procedure, shortened: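 HUVEC, 3C conditions; compound 24 h; thrombomodulin by ELISA; bidirectional curve fit vs DMSO baseline; parallel SRB total-protein staining for cytotoxicity.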

[18] = read-out: Urokinase-type plasminogen activator receptor (uPAR), PLAUR (gene 5329); experiment: BSK_4H_uPAR: BioMAP Diversity Plus: 4H Assay for Urokinase-type plasminogen activator receptor (uPAR) Biomarker Activity (AID 2283030); conditions: primary human endothelial cells (HUVEC); actives raise or lower the signal
Procedure, shortened: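 uPAR level read by ELISA on HUVEC cultures (BioMAP 4H) 24 h post-dosing, analyzed for gain or loss relative to DMSO. Parallel SRB staining assessed overt cytotoxicity.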

[19] = read-out: Vascular endothelial growth factor receptor 2 (Homo sapiens) (UniProt P35968); experiment: BSK_4H_VEGFRII: BioMAP Diversity Plus: 4H Assay for Vascular endothelial growth factor receptor 2 (VEGFR2) Biomarker Activity (AID 2283031); conditions: primary human endothelial cells (HUVEC); actives raise or lower the signal
Procedure, shortened: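 Measured by ELISA after 24 h of compound treatment: VEGFR2 on primary human umbilical vein endothelial cells, fitted in both directions relative to DMSO. Parallel cultures received SRB staining (560 nm) for overt cytotoxicity.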

Measured: AC50

Chain of Retinoic acid receptor RXR-alpha (Homo sapiens) (P19793 whole entry, looked up, the tested form may be a part): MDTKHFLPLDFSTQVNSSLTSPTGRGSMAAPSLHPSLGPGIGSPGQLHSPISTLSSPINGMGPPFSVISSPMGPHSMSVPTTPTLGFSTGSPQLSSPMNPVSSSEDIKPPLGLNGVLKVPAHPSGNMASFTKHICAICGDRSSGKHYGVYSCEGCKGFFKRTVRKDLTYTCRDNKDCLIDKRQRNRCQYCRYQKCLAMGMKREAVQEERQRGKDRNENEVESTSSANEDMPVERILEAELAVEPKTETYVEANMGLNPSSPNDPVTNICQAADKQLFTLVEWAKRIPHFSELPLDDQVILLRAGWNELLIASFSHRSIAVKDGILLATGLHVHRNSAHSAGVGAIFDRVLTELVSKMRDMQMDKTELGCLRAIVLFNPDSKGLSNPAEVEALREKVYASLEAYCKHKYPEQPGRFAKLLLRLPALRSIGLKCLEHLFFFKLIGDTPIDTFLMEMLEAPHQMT
Chain of human Retinoid X Receptor beta (RXRb), RXRB (gene 6257) (P28702 whole entry, looked up, the tested form may be a part): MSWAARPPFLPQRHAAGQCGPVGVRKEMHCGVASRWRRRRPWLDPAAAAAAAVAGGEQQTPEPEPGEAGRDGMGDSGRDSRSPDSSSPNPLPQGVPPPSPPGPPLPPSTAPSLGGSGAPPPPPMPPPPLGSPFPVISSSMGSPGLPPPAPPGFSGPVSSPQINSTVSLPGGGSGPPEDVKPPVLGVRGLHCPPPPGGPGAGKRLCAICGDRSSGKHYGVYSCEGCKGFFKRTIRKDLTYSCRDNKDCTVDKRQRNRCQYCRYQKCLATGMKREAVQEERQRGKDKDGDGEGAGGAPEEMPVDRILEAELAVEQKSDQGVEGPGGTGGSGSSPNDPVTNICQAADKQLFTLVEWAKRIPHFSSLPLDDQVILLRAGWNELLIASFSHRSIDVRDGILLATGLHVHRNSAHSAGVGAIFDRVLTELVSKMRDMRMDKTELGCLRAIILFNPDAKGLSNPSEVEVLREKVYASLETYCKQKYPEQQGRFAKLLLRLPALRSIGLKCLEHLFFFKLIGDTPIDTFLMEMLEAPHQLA
Chain of human Vitamin D Receptor (VDR), VDR (gene 7421) (P11473 whole entry, looked up, the tested form may be a part): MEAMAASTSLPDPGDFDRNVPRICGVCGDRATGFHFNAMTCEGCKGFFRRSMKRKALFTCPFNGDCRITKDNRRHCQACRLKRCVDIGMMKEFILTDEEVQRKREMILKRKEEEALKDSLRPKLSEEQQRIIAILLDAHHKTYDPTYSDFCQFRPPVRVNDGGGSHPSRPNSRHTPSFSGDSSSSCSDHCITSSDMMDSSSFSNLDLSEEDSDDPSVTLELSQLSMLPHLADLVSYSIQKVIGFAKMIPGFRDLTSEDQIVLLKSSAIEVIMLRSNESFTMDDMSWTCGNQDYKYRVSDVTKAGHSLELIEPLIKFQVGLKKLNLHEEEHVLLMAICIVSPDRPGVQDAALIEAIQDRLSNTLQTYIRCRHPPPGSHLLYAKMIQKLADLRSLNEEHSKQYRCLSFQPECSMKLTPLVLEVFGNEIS
Chain of E-selectin (Homo sapiens) (P16581 whole entry, looked up): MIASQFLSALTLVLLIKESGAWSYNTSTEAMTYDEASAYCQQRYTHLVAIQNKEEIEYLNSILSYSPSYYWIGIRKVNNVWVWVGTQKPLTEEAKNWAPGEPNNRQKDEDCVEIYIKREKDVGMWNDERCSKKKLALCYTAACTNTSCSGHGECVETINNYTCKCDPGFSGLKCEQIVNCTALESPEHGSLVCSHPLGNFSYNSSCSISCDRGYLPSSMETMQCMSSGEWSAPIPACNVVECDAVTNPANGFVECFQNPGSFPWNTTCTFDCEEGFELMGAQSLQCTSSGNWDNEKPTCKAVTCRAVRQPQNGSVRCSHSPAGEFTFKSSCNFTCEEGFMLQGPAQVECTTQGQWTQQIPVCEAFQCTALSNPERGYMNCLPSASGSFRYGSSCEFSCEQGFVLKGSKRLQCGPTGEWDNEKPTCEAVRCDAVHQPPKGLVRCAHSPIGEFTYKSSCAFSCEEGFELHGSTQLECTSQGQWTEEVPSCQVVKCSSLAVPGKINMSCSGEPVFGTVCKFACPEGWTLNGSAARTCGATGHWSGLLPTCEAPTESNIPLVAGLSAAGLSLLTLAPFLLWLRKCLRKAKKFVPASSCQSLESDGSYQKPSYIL

c1ccc(Nc2ccccc2)cc1
active: [7] 13.5 µM
inactive: all other assays above

COc1c(Cl)ccc(Cl)c1C(=O)O
not listed: [2] | [19]
inactive: all other assays above

CC(=O)[C@H]1CC[C@H]2[C@@H]3CCC4=CC(=O)CC[C@]4(C)[C@H]3CC[C@]12C
inactive: [1] | [4] | [9] | [10] | [15] | [16] | [17]
active: [3] 10.1 µM | [5] 8.12 µM | [6] 12.7 µM | [7] 20 µM | [8] 20 µM | [11] 6.1 µM | [12] 7.49 µM | [13] 9.8 µM | [14] 31.9 µM | [18] 10 µM

C#C[C@]1(O)CC[C@H]2[C@@H]3CCC4=CC(=O)CC[C@@H]4[C@H]3CC[C@@]21CC
active: [7] 20 µM | [12] 3.16 µM
inactive: all other assays above

COc1nc(C)nc(NC(=O)NS(=O)(=O)c2ccccc2OCCCl)n1
inactive: all assays above

O=C(Nc1ccc([N+](=O)[O-])cc1Cl)c1cc(Cl)ccc1O
inactive: [3] | [5] | [8] | [9] | [12] | [19]
active: [4] 0.148 µM | [7] 0.169 µM | [11] 0.589 µM | [14] 0.302 µM | [15] 0.516 µM | [16] 0.34 µM | [17] 0.148 µM | [18] 0.148 µM

COC(=O)c1cccc(C)c1S(=O)(=O)NC(=O)Nc1nc(OCC(F)(F)F)nc(N(C)C)n1
not listed: [2] | [10]
inactive: all other assays above

CCOC(=O)c1ccc(O)cc1
inactive: all assays above

CC(C)(c1ccc(O)cc1)c1ccc(O)cc1
inactive: [1] | [2] | [3] | [4] | [5] | [6] | [7] | [8] | [9] | [11] | [12] | [13] | [14] | [15] | [16] | [17] | [18] | [19]
active: [2] 0.00419 µM | [11] 14.2 µM | [13] 39.6 µM and 20 µM | [16] 24 µM
